Source: PubChem
Sampled rows, rich in hits. Any-hit rate of the full collection: about 17%.
DT40 TDP1 no CPT = qHTS for Inhibitors of human tyrosyl-DNA phosphodiesterase 1 (TDP1): qHTS in cells in absence of CPT; DT40 Tdp1-/- hTDP1 cells, no CPT, ATP luminescence, 48 h; Potency, µM (titrated, usually from 46.2 µM), inactives show top-dose activity change, negative = growth inhibition, most hits filed as inhibitors; 420,000 tested, 15% active; also: % is scaled to controls: 0 for no effect and ±100 for the full control effect; nearly all actives have a fitted effect of over 55% in size
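Growth kinetics read by CellTiter-Glo luminescence after ≥48 hr at 37 °C. Cells: DT40 Tdp1-/- stably carrying human TDP1, 400 per well, compound exposure in the absence of CPT (DMSO vehicle).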
ATXN2 expr inh = Primary qHTS for Inhibitors of ATXN expression. Potency, µM (titrated, usually from 57 µM), for the others: at the highest dose activity change, negative = inhibition, most hits filed as inhibitors. 360,000 tested, 0.72% active. HEK-293 ATXN2-luciferase reporter, luminescence, 24 h; also: % is scaled to controls: 0 for no effect and ±100 for the full control effect; nearly all actives have a fitted effect of over 55% in size
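qHTS (up to 57 uM final) was run with 24 h compound exposure of reporter cells at 37 °C. Each well was multiplexed: SteadyGlo luminescence measured ATXN2-luciferase expression after a fluorogenic Gly-Phe-AFC viability readout (25 uM final).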
TGFb SMAD3 inh = qHTS for Inhibitors of TGF-b; HepG2 CAGA-GFP TGF-b/SMAD3 reporter, GFP fluorescence, 18 h; TGF-beta stimulated, 500 pg/mL final; 410,000 tested, 1.2% active; Potency, µM (highest dose often 46.1 µM), without a hit: at the top dose activity, negative = inhibition, hits mostly inhibitors; AID 588855, 2011; also: % is scaled to controls: 0 for no effect and ±100 for the full control effect; nearly all actives have a fitted effect of over 65% in size
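Inhibition was scored as loss of TGF-beta-induced (500 pg/mL final, 18 hours, 37 degrees C) GFP in HEPG2 cells carrying a CAGA-GFP reporter, in DMEM with 1% FBS. Well GFP was summed per cell; Activity was normalised to unstimulated and stimulated DMSO wells, then concentration-response fitting.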
S2 tox = Viability Counterscreen for Primary qHTS for Inhibitors of ATXN expression; AID 651635, 2014; 400,000 tested, 0.49% active; S2 cells (HEK-293 line with an ATXN2-luciferase reporter) viability, CellTiter-Fluor protease fluorescence, 24 h; Potency, µM (titrated, usually from 56.7 µM), hits mostly cytotoxic; also: nearly all actives have a fitted effect of over 40% in size
DT40 TDP1 CPT = qHTS for Inhibitors of human tyrosyl-DNA phosphodiesterase 1 (TDP1): qHTS in cells in presence of CPT; chicken DT40 Tdp1-/-;hTDP1 cells + 20 nM CPT, ATP luminescence, 48 h; Potency, µM (doses to about 46.2 µM), inactives show top-dose activity change, negative = growth inhibition, hits mostly inhibitors; 420,000 tested, 12% active; AID 686979, 2013; also: % is scaled to controls: 0 for no effect and ±100 for the full control effect; nearly all actives have a fitted effect of over 55% in size
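Chicken DT40 Tdp1-/- cells stably complemented with human TDP1 were seeded at 400 cells/well in medium containing 20 nM camptothecin, exposed to pin-transferred compounds, and grown at 37 °C for at least 48 hr. Viability was read as ATP luminescence.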
HepG2 tox = qHTS for Inhibitors of TGF-b: Cytotox Counterscreen; HepG2 CAGA-GFP viability, ATP luminescence, 18 h; Potency, µM (series often up to 46.1 µM), for inactives: top-dose activity change, negative = cytotoxicity, usual class: cytotoxic; AID 588856, 2011; 410,000 tested, 0.76% active
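CellTiter-Glo luminescence gave cytotoxicity after 18 hours at 37 degrees C. The cells were HepG2 CAGA-GFP in 1% FBS DMEM, stimulated with 500 pg/mL TGF-beta after compound addition. %Activity was normalised to no-cell wells (complete cell-killing) and DMSO (no toxicity), and curves were fitted and classified.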
The depositor's hits bear a star; i = inactive; ? = inconclusive; . = not tested or not shown; [ ] = another dose, or the depositor's remark. Calls follow the shape of the dose curve; as a rule, active = well fitted curve in the direction sought with a large enough effect; inconclusive = small, poorly fitted or top-dose-only effect, or another doubt; inactive = no such curve, though single readings can be large; an effect the other way counts as inactive or inconclusive. Potency is read from the fitted curve at half-maximal effect.

SMILES	DT40 TDP1 no CPT	ATXN2 expr inh	TGFb SMAD3 inh	S2 tox	DT40 TDP1 CPT	HepG2 tox
CC(O)(c1ccc(F)c(F)c1)c1nc(-c2ccc(S(C)(=O)=O)cc2)cs1 (centres undefined)	16.4µM*	-30.4%	-29.0%	i	?	-10.2%
CCOc1cc(NC(=S)NCc2ccco2)c(OCC)cc1NC(=O)C1CC1	-33.9%	-0.7%	-9.9%	i	-14.7%	-35.4%
Cc1ccc(S(=O)(=O)NCCC(=O)OCC(=O)Nc2ccccc2Cl)cc1	-7.1%	2.8%	-2.5%	i	-0.7%	3.3%
CC(C)c1ccc(C2=CC(c3cccc(Cl)c3)n3c(nc4ccccc43)N2)cc1 (centres undefined)	16.4µM*	.	-30.4%	.	?	-22.9%
COc1cc(NC(=O)c2ccc(Cl)cc2)c(OC)cc1Cl	?	6.1%	-2.1%	i	?	-3.9%
Cc1ccc(S(=O)(=O)NCC2NCCc3ccccc32)cc1 (centres undefined)	23.1µM*	-7.3%[11.3 µM]	4.6%	i	-9.1%	7.8%
CCCCOc1ccccc1C1CC(=O)Nc2ccc3ccccc3c21 (centres undefined)	6.51µM*	.	?	.	11.6µM*	11.2µM*
O=C(N/N=C/c1cc(Br)ccc1O)c1ccccc1Cl	0.92µM*	?	?	i	0.651µM*	-48.2%
CN(C)CCOc1ccc(-c2nc(-c3ccc4c(c3)CCC4=NO)c(-c3ccncc3)[nH]2)cc1	.	0.3%	.	.	.	.
Nc1nc(N)c(S(=O)(=O)c2ccccc2)c(Nc2ccc(Br)cc2)n1	.	-11.3%	?	i	.	-36.5%
CCc1ccc(-n2c(=O)c3cccnc3n2CC(=O)Nc2ccccc2C(F)(F)F)cc1	?	.	?	.	?	11.2µM*
CC(C)=CCCC(C)=CCN1C(=O)CN(C)C1=O	?	.	8.1%	i	?	-1.0%
COc1ccc(C)cc1Nc1n[n+](C)c(-c2ccc(O)cc2O)s1	-23.4%	6.1%	?	i	-13.4%	0.8%
CCOC(=O)C1(Cc2ccc(OC)cc2)CCN(C(=O)C2=CCCC2)CC1	18.4µM*	3.3%	-1.1%	i	?	-25.8%
C=CCOc1cccn2c(N(C=O)Cc3ccc(OC)cc3)c(CC)nc12	11.6µM*	-2.2%	-13.8%	i	18.4µM*	-17.6%
CC(COc1ccccc1)NN (centres undefined)	-6.0%	-0.4%	.	i	-3.8%	.
O=C(NCCC(=O)N(CCc1ccccc1)Cc1ccccc1)c1ccc([N+](=O)[O-])cc1	23.1µM*	-2.7%	-11.4%	i	?	-27.2%
O=C(c1ccc(N2CCN(C3CC(=O)N(Cc4cccs4)C3=O)CC2)cc1)c1cccnc1 (centres undefined)	?	-19.0%	-15.2%	i	16.4µM*	-7.2%
CCO[C@@H]1OC(C(=O)N2CCN(Cc3ccc4c(c3)OCO4)CC2)=C[C@H](c2ccc(C(F)(F)F)cc2)[C@H]1CCCO	20.6µM*	?	?	?	16.4µM*	-6.0%
Cc1ccc(C)c(-n2nnnc2Sc2nnnn2-c2ccccc2)c1	13µM*	?	?	?	?	-35.3%
Cc1cccc(NC(=O)c2nc[nH]c2C(=O)Nc2cc(Br)ccc2F)c1	8.2µM*	-4.5%	14.0%	i	13µM*	-13.2%
CCCn1c2ccccc2c2nnc(SC(CC)C(=O)Nc3sc4c(c3C#N)CCCC4)nc21 (centres undefined)	?	-11.7%	13.4%	i	?	-21.0%
Cc1nc(N)sc1-c1ccnc(Nc2ccc(N3CCOCC3)cc2)n1	.	10.9µM*	.	.	.	.
CCN(CC)CCOc1ccc2c(c1)C(=NO)c1cc(OCCN(CC)CC)ccc1-2	18.4µM*	11.2µM*	11.2µM*	8.91µM*	18.4µM*	-71.8%
O=C(NCCc1ccccc1)c1ccc(CSc2nc3ccncc3n2Cc2ccccc2)cc1	?	-5.5%	?	?	4.61µM*	-27.6%
SMILES	DT40 TDP1 no CPT	ATXN2 expr inh	TGFb SMAD3 inh	S2 tox	DT40 TDP1 CPT	HepG2 tox
O=C(NCCN1CCC(n2c(=O)[nH]c3ccccc32)CC1)c1ccc(F)cc1Cl	?	-7.8%	.	i	?	.
CC1=C(C(=O)Nc2ccc(C)cc2C)C(c2ccc(O)cc2)n2nnnc2N1 (centres undefined)	?	-12.2%	8.4%	i	-20.9%	-0.6%
Cc1ccc2oc(=O)c3cc(C(=O)NCCCN4CCc5ccccc5C4)sc3c2c1	?	5.1%	0.9%	i	18.4µM*	-18.6%
Cc1ccc(-n2c(=O)[nH]c3c(C(N)=O)nc(CC(C)C)nc32)cc1	-14.3%	-12.5%	-17.7%	i	-22.5%	-18.0%
O=C1OCCN1C(=O)[C@H]1[C@H](c2ccc([N+](=O)[O-])cc2)C(c2ccc(F)cc2)=NN1c1ccc(Br)cc1	14.6µM*	-16.8%	?	?	?	-28.7%
C#CCOCCOCCOCCNc1nc(N2CCOCC2)nc(N2CCN(C(=O)CCCCCCCCCCNC(=O)Cn3cc(CCCCCN)nn3)CC2)n1	-17.3%	-4.2%	-3.6%	i	1.0%	-12.7%
O=C(CSCc1ccccc1)N/N=C/c1cc2c(cc1Br)OCO2	18.4µM*	-8.2%	?	i	-73.9%	-46.6%
COc1ccc(-c2cc(=Nc3c(C)n(C)n(-c4ccccc4)c3=O)c3ccccc3o2)cc1	20.6µM*	3.2%	-11.4%	i	?	-27.1%
Cc1ccccc1NC(=O)Cn1nnc(C(=O)NCc2cccs2)c1N	6.51µM*	-12.1%	4.6%	?	9.2µM*	12.1%
CCOc1ccccc1CNC(=O)Cn1c(-c2ccccc2)cc(C(C)=O)c1C	?	12.4%	-2.0%	i	13µM*	-13.9%
CCn1c(SCc2nc(-c3cccs3)no2)nnc1-c1c[nH]c2ccccc12	23.1µM*	?	?	?	?	-25.0%
Cc1ccccc1-c1nc(CS(=O)CC(=O)NCCc2ccc(Cl)cc2)c(C)o1 (centres undefined)	?	.	?	i	16.4µM*	-6.0%
CN(CC(=O)Nc1ccccc1Cl)C(=O)COC(=O)/C=C/c1ccc(C(F)(F)F)cc1	14.3%	4.6%	16.5%	i	-8.2%	-2.4%
CC1(C)CC(=O)C(C(c2ccccc2F)C2C(=O)CC(C)(C)CC2=O)C(=O)C1	8.6%	-8.2%	-4.4%	?	3.1%	0.9%
C[C@@H]1C(c2cccc(Cl)c2)=NN(c2ccc(Br)cc2)[C@H]1C(=O)N1CCOC1=O	?	-16.6%	10µM*	.	?	-29.9%
C/C(=N\OCc1ccc(C#N)cc1)c1ccccc1	24.7%	64.3%	20.5%	i	?	5.9%
